# In all, about 8,300 sequences were measured (“log2 fold change of degron read counts, EGFP-low vs EGFP+ sorted cells (limma voom), compound-induced degradation”: median about -1.1, highest 2% from about 3.2 on). The full list was thinned out, with the highest values kept by preference.
# B1: 46F_47A_49D_50Q_52G_53A_54Y_55F_67L_, Q9UKT9 (peptide)
# chain: FACDQCGAYFTQKGNLLRHIKL
# B2: 46F_47L_49S_50V_52G_53H_54Q_55F_67L_, Q9UKT9 (peptide)
# chain: FLCSVCGHQFTQKGNLLRHIKL
# B3: 46F_47K_49D_50Q_52G_53A_54C_55F_67L_, Q9UKT9 (peptide)
# chain: FKCDQCGACFTQKGNLLRHIKL
# B4: 46F_47L_49P_50Q_52G_53A_54I_55F_67L_, Q9UKT9 (peptide)
# chain: FLCPQCGAIFTQKGNLLRHIKL
# B5: 46F_47K_49D_50I_52G_53A_54S_55F_67L_, Q9UKT9 (peptide)
# chain: FKCDICGASFTQKGNLLRHIKL
# B6: 46F_47A_49D_50V_52G_53A_54Q_55F_67L_, Q9UKT9 (peptide)
# chain: FACDVCGAQFTQKGNLLRHIKL
# B7: 46F_47S_49E_50I_52G_53A_54V_55F_67L_, Q9UKT9 (peptide)
# chain: FSCEICGAVFTQKGNLLRHIKL
# B8: 46F_47N_49E_50I_52G_53A_54V_55F_67L_, Q9UKT9 (peptide)
# chain: FNCEICGAVFTQKGNLLRHIKL
# B9: 46F_47T_49E_50I_52G_53A_54V_55F_67L_, Q9UKT9 (peptide)
# chain: FTCEICGAVFTQKGNLLRHIKL
# B10: 46F_47F_49E_50I_52G_53A_54V_55F_67L_, Q9UKT9 (peptide)
# chain: FFCEICGAVFTQKGNLLRHIKL
# B11: 46F_47M_49E_50I_52G_53A_54V_55F_67L_, Q9UKT9 (peptide)
# chain: FMCEICGAVFTQKGNLLRHIKL
# B12: 46F_47W_49E_50I_52G_53A_54V_55F_67L_, Q9UKT9 (peptide)
# chain: FWCEICGAVFTQKGNLLRHIKL
# B13: 46F_47H_49E_50I_52G_53A_54V_55F_67L_, Q9UKT9 (peptide)
# chain: FHCEICGAVFTQKGNLLRHIKL
# B14: 46F_47A_49E_50I_52G_53A_54V_55F_67L_, Q9UKT9 (peptide)
# chain: FACEICGAVFTQKGNLLRHIKL
# B15: 46F_47C_49E_50I_52G_53A_54V_55F_67L_, Q9UKT9 (peptide)
# chain: FCCEICGAVFTQKGNLLRHIKL
# B16: 46F_47Y_49E_50I_52G_53A_54V_55F_67L_, Q9UKT9 (peptide)
# chain: FYCEICGAVFTQKGNLLRHIKL
# B17: 46F_47E_49E_50I_52G_53A_54V_55F_67L_, Q9UKT9 (peptide)
# chain: FECEICGAVFTQKGNLLRHIKL
# B18: 46F_47G_49E_50I_52G_53A_54V_55F_67L_, Q9UKT9 (peptide)
# chain: FGCEICGAVFTQKGNLLRHIKL
# B19: 46F_47V_49P_50I_52G_53R_54L_55F_67L_, Q9UKT9 (peptide)
# chain: FVCPICGRLFTQKGNLLRHIKL
# B20: 46L_47V_49N_50Q_52G_53F_54K_55C_67L_, Q9UKT9 (peptide)
# chain: LVCNQCGFKCTQKGNLLRHIKL
# B21: 46F_47F_49S_50V_52G_53H_54H_55F_67L_, Q9UKT9 (peptide)
# chain: FFCSVCGHHFTQKGNLLRHIKL
# B22: 46F_47C_49N_50Q_52G_53H_54N_55F_67L_, Q9UKT9 (peptide)
# chain: FCCNQCGHNFTQKGNLLRHIKL
# B23: 46F_47H_49P_50V_52G_53A_54M_55F_67L_, Q9UKT9 (peptide)
# chain: FHCPVCGAMFTQKGNLLRHIKL
# B24: 46F_47Y_49N_50Q_52G_53R_54R_55F_67L_, Q9UKT9 (peptide)
# chain: FYCNQCGRRFTQKGNLLRHIKL
# B25: 46L_47F_49P_50I_52G_53F_54V_55C_67L_, Q9UKT9 (peptide)
# chain: LFCPICGFVCTQKGNLLRHIKL
# B26: 46F_47L_49N_50V_52G_53A_54Q_55F_67L_, Q9UKT9 (peptide)
# chain: FLCNVCGAQFTQKGNLLRHIKL
# B27: 46F_47R_49P_50V_52G_53A_54R_55F_67L_, Q9UKT9 (peptide)
# chain: FRCPVCGARFTQKGNLLRHIKL
# B28: 46F_47T_49P_50V_52G_53A_54R_55F_67L_, Q9UKT9 (peptide)
# chain: FTCPVCGARFTQKGNLLRHIKL
# B29: 46F_47L_49P_50V_52G_53A_54R_55F_67L_, Q9UKT9 (peptide)
# chain: FLCPVCGARFTQKGNLLRHIKL
# B30: 46F_47Q_49P_50V_52G_53A_54L_55F_67L_, Q9UKT9 (peptide)
# chain: FQCPVCGALFTQKGNLLRHIKL
# B31: 46F_47K_49P_50V_52G_53A_54R_55F_67L_, Q9UKT9 (peptide)
# chain: FKCPVCGARFTQKGNLLRHIKL
# B32: 46F_47G_49P_50V_52G_53A_54R_55F_67L_, Q9UKT9 (peptide)
# chain: FGCPVCGARFTQKGNLLRHIKL
# B33: 46F_47V_49P_50V_52G_53A_54D_55F_67L_, Q9UKT9 (peptide)
# chain: FVCPVCGADFTQKGNLLRHIKL
# B34: 46F_47F_49P_50V_52G_53A_54L_55F_67L_, Q9UKT9 (peptide)
# chain: FFCPVCGALFTQKGNLLRHIKL
# B35: 46F_47Q_49P_50V_52G_53A_54D_55F_67L_, Q9UKT9 (peptide)
# chain: FQCPVCGADFTQKGNLLRHIKL
# B36: 46F_47W_49P_50V_52G_53A_54R_55F_67L_, Q9UKT9 (peptide)
# chain: FWCPVCGARFTQKGNLLRHIKL
# B37: 46F_47V_49P_50V_52G_53A_54L_55F_67L_, Q9UKT9 (peptide)
# chain: FVCPVCGALFTQKGNLLRHIKL
# B38: 46F_47C_49P_50V_52G_53A_54D_55F_67L_, Q9UKT9 (peptide)
# chain: FCCPVCGADFTQKGNLLRHIKL
# Biological target: T1, CRBN, Q96SW2
# T1 chain: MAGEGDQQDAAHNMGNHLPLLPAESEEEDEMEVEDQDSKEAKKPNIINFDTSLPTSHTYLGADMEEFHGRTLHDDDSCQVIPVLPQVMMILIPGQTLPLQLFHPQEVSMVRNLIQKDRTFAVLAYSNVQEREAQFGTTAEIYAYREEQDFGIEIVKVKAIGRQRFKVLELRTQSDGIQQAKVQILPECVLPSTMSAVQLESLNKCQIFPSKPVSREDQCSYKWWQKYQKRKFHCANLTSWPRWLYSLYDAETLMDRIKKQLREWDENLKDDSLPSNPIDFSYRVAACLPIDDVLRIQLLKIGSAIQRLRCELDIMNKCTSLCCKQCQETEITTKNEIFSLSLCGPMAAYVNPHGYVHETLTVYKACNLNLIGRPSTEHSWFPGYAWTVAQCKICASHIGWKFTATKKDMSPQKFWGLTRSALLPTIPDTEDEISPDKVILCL
# Experiment: log2 fold change of degron read counts, EGFP-low vs EGFP+ sorted cells (limma voom), compound-induced degradation; higher = more compound-induced degradation of the degron-EGFP fusion; degrons are variants of IKZF1/3 zinc finger 2; compound dose not given here
# Details: Jurkat, 18 h
# [1] = compound: compound 19 (5-tert-butyl-thalidomide)
# [2] = compound: compound 22 (5-morpholino-thalidomide)
# [3] = compound: compound 33 (diphenyl IMiD analogue)
# 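Also: pooled lentiviral library of zinc finger degron-EGFP fusions in mCherry-positive Jurkat cells, FACS-sorted after compound exposure, with degron abundance counted by next-generation sequencing.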
Sequence,log2 fold change of degron read counts [1],log2 fold change of degron read counts [2],log2 fold change of degron read counts [3],log2 fold change of degron read counts (compound: thalidomide)
B1,-1.75,-2.34,-1.85,-2.43
B2,-2.83,-2.7,-2.54,-2.76
B3,-2.75,-3.31,-3.66,-3.24
B4,-1.63,-1.54,-0.716,-0.881
B5,-0.288,-2.66,-3.19,-1.69
B6,1.75,-0.392,-1.04,-1.67
B7,2.73,1.89,2.49,1.44
B8,1.15,-0.231,0.00137,-0.335
B9,0.417,1.97,2.08,2.64
B10,3.46,3.76,2.2,1.64
B11,-1.1,-0.16,2.5,1.37
B12,3.33,3.51,2.5,0.916
B13,1.69,1.65,1.31,0.109
B14,3.29,2.39,1.27,0.606
B15,1.77,1.91,2.47,2.16
B16,3.66,3.6,2.79,1.07
B17,-0.462,-0.764,1.98,2.39
B18,2.88,2.6,2.14,1.13
B19,-1.24,-0.36,0.85,1.08

Sequence,log2 fold change of degron read counts [1],log2 fold change of degron read counts [2],log2 fold change of degron read counts [3],log2 fold change of degron read counts (compound: thalidomide)
B20,-2.22,-2.27,-2.4,-0.986
B21,-2.1,-2.74,-2.17,-1.83
B22,-2.54,-3.15,-2.94,-2.37
B23,1.4,1.46,1.42,-0.0518
B24,-2.62,-2.54,-2.6,-2.29
B25,3.02,2.99,1.66,1.45
B26,-2.31,-2.24,-0.00793,-0.809
B27,-1.26,-1.08,-0.255,0.153
B28,0.934,2.59,1.76,2.95
B29,-0.179,-0.342,0.651,1.68
B30,-1.05,1.65,1.66,3.5
B31,-1.78,-2.92,-2.71,-1.48
B32,3.6,2.1,-0.116,1.03
B33,-0.973,0.651,1,1.76
B34,1.62,1.64,1.45,0.0806
B35,-0.246,1.22,2.37,3.4
B36,2.67,3.51,1.2,1.26
B37,-1.75,0.353,1.26,0.951
B38,0.844,0.509,1.45,0.741

# — the supplement of paper PMC12645437, “Orthogonal IMiD-Degron Pairs Induce Selective Protein Degradation in Cells” (ACS Chemical Biology, 2025)
